Laboratory results reported in PubChem BioAssay (Tox21).
Values joined by “and” are separate entries in the source; they are usually repeats but may differ in a detail not shown here. Identical values can stand only once. Records with an inconclusive call do not appear. Entries that show only a call come without a potency. The source holds several records for some structures; these can differ, active in one and inactive in another. Active and inactive are the calls of the source. Unless noted, calls follow the shape of the dose curve; as a rule, active = well fitted curve in the direction sought with a large enough effect in the repeat runs; inconclusive = weak or mixed curves; inactive = no such curve, though single readings can be large; an effect the other way counts as inactive or inconclusive.

Molecular target: Nuclear receptor subfamily 1 group I member 3 (Homo sapiens) (UniProt Q14994)
Sequence (Q14994 whole entry, looked up): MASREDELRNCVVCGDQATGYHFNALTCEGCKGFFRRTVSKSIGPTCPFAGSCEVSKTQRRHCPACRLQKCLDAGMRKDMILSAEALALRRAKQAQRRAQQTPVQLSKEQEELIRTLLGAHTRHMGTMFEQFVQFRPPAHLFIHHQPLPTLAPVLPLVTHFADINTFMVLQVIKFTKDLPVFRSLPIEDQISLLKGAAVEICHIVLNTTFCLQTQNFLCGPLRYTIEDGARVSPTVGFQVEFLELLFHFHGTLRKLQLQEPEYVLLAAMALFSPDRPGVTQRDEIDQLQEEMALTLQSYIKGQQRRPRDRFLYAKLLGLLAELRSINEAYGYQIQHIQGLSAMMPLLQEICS
Assay: qHTS assay to identify small molecule antagonists of the constitutive androstane receptor (CAR) signaling pathway (AID 1224838);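 also: HepG2 cells stably expressing hCAR with CYP2B6 luciferase reporter stimulated by CITCO; nearly all actives have a fitted effect of over 40% in size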
Conditions: HepG2-CYP2B6-hCAR luciferase, CITCO-stimulated, 24 h; series mostly up to 92.4 µM
Summary of the method: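 Human hepatoma HepG2 cells expressing hCAR and a CYP2B6 promoter (2.2 kb) luciferase construct; compound titration (15 points) with 50 nM CITCO final, 24 h at 37 C/5% CO2; luminescence via ONE-Glo after 30 min at room temperature.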
Potency is read from the fitted curve at half-maximal effect.

Row | Compound | Potency
1 | CCCCCCCCCCCCCCCS(=O)(=O)Oc1ccccc1 | inactive
2 | NC(=NCCCCCCN=C(N)/N=C(\N)Nc1ccc(Cl)cc1)/N=C(\N)Nc1ccc(Cl)cc1 | 60.8 µM (active) and inactive
3 | CCN1/C(=C/C=C/c2sc3ccccc3[n+]2CC)Sc2ccccc21 | 14.6 µM (active)
4 | CCCN(CCC)C(=O)C(CCC(=O)OCCCN1CCN(CCOC(=O)Cc2c(C)n(C(=O)c3ccc(Cl)cc3)c3ccc(OC)cc23)CC1)NC(=O)c1ccccc1 (stereo not given) | inactive
5 | N#CSc1ccc(N)c([N+](=O)[O-])c1 | 48.9 µM (active)
6 | Nc1c2ccccc2nc2ccccc12 | 956 nM (active) and 1.68 µM (active)
7 | Cc1cc(O)c(Cl)c(C)c1Cl | inactive
8 | CCC(C)Nc1ccc(NC(C)CC)cc1 (stereo not given) | 27.8 µM (active)
9 | CCCCCCCCCCCCCC[P+](CCCC)(CCCC)CCCC (tested in a mixture with another compound) | 17.3 µM (active)
10 | Cc1ccc(O)c(C(C)(C)C)c1 | inactive
11 | OCc1c[nH]c2ccccc12 | inactive
12 | Cn1cc(C(=O)[C@@H]2CCc3nc[nH]c3C2)c2ccccc21 | inactive
13 | Nc1ccc2c3c(cccc13)-c1ccccc1-2 | inactive
14 | Cc1cccc(CN2CCN(C(c3ccccc3)c3ccc(Cl)cc3)CC2)c1 (stereo not given) | inactive
15 | COc1cccc2c1C(=O)c1c(O)c3c(c(O)c1C2=O)C[C@@](O)(C(=O)CO)C[C@@H]3O[C@H]1C[C@H](N)[C@H](O[C@@H]2CCCCO2)[C@H](C)O1 | 0.944 µM (active)
16 | CCCCCCCCS(=O)C(C)Cc1ccc2c(c1)OCO2 (stereo not given) | inactive
17 | CC(C)n1nc(-c2cc3cc(O)ccc3[nH]2)c2c(N)ncnc21 | 15 µM (active)
18 | Cc1c(C)c2c(c(C)c1OC(=O)CCC(=O)O)CC[C@@](C)(CCC[C@H](C)CCC[C@H](C)CCCC(C)C)O2 | inactive

Molecular target: Nuclear receptor subfamily 1 group I member 3 (Homo sapiens) (UniProt Q14994)
Assay: qHTS assay to identify small molecule agonists of the constitutive androstane receptor (CAR) signaling pathway (AID 1224839); also: nearly all actives have a fitted effect of over 15% in size
Conditions: HepG2 hCAR CYP2B6-luciferase, agonist mode, 24 h; series mostly up to 92.4 µM
Summary of the method: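 A 15-concentration quantitative screen uses HepG2 cells co-transfected stably with human CAR and CYP2B6-2.2kb reporter. Treatment lasts 24 h with 0.75 uM PK11195 final present; ONE-Glo luminescence is the signal.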

Row | Compound | Potency | activation
19 | CCCCCCCCCCCCCCCS(=O)(=O)Oc1ccccc1 | inactive | 
20 | CCC1=C[C@@H]2CN(C1)Cc1c([nH]c3ccccc13)[C@@](C(=O)OC)(c1cc3c(cc1OC)N(C)[C@H]1[C@@](O)(C(=O)OC)[C@H](OC(C)=O)[C@]4(CC)C=CCN5CC[C@]31[C@@H]54)C2 | inactive | 
21 | CCN1/C(=C/C=C/c2sc3ccccc3[n+]2CC)Sc2ccccc21 |  | -9.24% [at 19 µM] (inactive)
22 | COc1ccc(-c2ccc3cc(C(=O)O)ccc3c2)cc1C12CC3CC(CC(C3)C1)C2 | inactive | 
23 | CCCN(CCC)C(=O)C(CCC(=O)OCCCN1CCN(CCOC(=O)Cc2c(C)n(C(=O)c3ccc(Cl)cc3)c3ccc(OC)cc23)CC1)NC(=O)c1ccccc1 (stereo not given) | inactive | 
24 | N#CSc1ccc(N)c([N+](=O)[O-])c1 | inactive | 
25 | Nc1c2ccccc2nc2ccccc12 | inactive | 
26 | Cc1cc(O)c(Cl)c(C)c1Cl | inactive | 
27 | CCC(C)Nc1ccc(NC(C)CC)cc1 (stereo not given) | inactive | 
28 | CN1CCC(Nc2ncc3ncnc(Nc4ccc(F)c(Cl)c4)c3n2)CC1 | inactive | 
29 | CCCCCCCCCCCCCC[P+](CCCC)(CCCC)CCCC (tested in a mixture with another compound) | inactive | 
30 | CCN(Cc1cccnc1)C(=O)c1cccc(Cl)c1[C@]1(C)C(=O)N(Cc2ccc(OC)cc2OC)c2ccc(Cl)cc21 | inactive | 
31 | Cc1ccc(O)c(C(C)(C)C)c1 | inactive | 
32 | NNc1nc(-c2ccccc2)cs1 | 49.9 µM (active) | 
33 | CCOc1ccc2nc3cc(N)ccc3c(N)c2c1 | inactive | 
34 | CC(=O)S[C@@H]1CC2=CC(=O)CC[C@]2(C)[C@H]2CC[C@@]3(C)[C@@H](CC[C@@]34CCC(=O)O4)[C@H]12 | inactive | 
35 | OCc1c[nH]c2ccccc12 | 30.6 µM (active) | 
36 | Cn1cc(C(=O)[C@@H]2CCc3nc[nH]c3C2)c2ccccc21 | inactive | 
37 | Nc1ccc2c3c(cccc13)-c1ccccc1-2 | 21.9 µM (active) | 
38 | O=C(Nc1ccc(Oc2ccc(Cl)cc2)c(Cl)c1)c1cc(I)cc(I)c1O | inactive | 
39 | Cc1cccc(CN2CCN(C(c3ccccc3)c3ccc(Cl)cc3)CC2)c1 (stereo not given) | inactive | 
40 | CCCCCCCCn1sc(Cl)c(Cl)c1=O | inactive | 
41 | COc1cccc2c1C(=O)c1c(O)c3c(c(O)c1C2=O)C[C@@](O)(C(=O)CO)C[C@@H]3O[C@H]1C[C@H](N)[C@H](O[C@@H]2CCCCO2)[C@H](C)O1 | inactive | 
42 | CC(C)n1nc(-c2cc3cc(O)ccc3[nH]2)c2c(N)ncnc21 | inactive | 
43 | Cc1c(C)c2c(c(C)c1OC(=O)CCC(=O)O)CC[C@@](C)(CCC[C@H](C)CCC[C@H](C)CCCC(C)C)O2 | inactive | 

System: not listed separately
Assay: qHTS assay to identify small molecule antagonists of the estrogen related receptor signaling pathway with the pleiotropic PPARgamma coactivator (PGC) from Tox21 10K library - cell viability counter screen (AID 1224840; active = well fitted cell-killing curve with a large enough effect in the repeat runs, not every such curve was filed as active; also: nearly all actives have a fitted effect of over 40% in size)
Conditions: PGC/ERR reporter cells viability, CellTiter-Fluor, 17.5 h; series mostly up to 92.4 µM
Summary of the method: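 Seeded PGC/ERR cells (2,000/well, 6 h, 37 C/5% CO2) get compound by pin tool; 17.5 h incubation at 37 C; CellTiter-Fluor added, 30 min, fluorescence measured.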

Row | Compound | Potency
44 | NC(=NCCCCCCN=C(N)/N=C(\N)Nc1ccc(Cl)cc1)/N=C(\N)Nc1ccc(Cl)cc1 | 54 µM (active) [middle of 4 runs]
45 | CCN1/C(=C/C=C/c2sc3ccccc3[n+]2CC)Sc2ccccc21 | 6.51 µM (active)
46 | O=C(Nc1cccc(Cl)c1)OCC#CCCl | 48.6 µM (active)
47 | COc1ccc(-c2ccc3cc(C(=O)O)ccc3c2)cc1C12CC3CC(CC(C3)C1)C2 | inactive
48 | CCCCN(CCCC)c1ccc(C(=O)c2ccccc2C(=O)O)c(O)c1 | inactive
49 | N#CSc1ccc(N)c([N+](=O)[O-])c1 | 54.8 µM (active)
50 | Nc1c2ccccc2nc2ccccc12 | inactive
51 | Cc1cc(O)c(Cl)c(C)c1Cl | inactive
52 | CCC(C)Nc1ccc(NC(C)CC)cc1 (stereo not given) | 15.7 µM (active)
53 | CCCCCCC[N+](CC)(CC)CCCCc1ccc(Cl)cc1 | inactive
54 | CCCCCCCCCCCCCC[P+](CCCC)(CCCC)CCCC (tested in a mixture with another compound) | 17.3 µM (active)
55 | Cc1ccc(O)c(C(C)(C)C)c1 | inactive
56 | OCc1c[nH]c2ccccc12 | inactive
57 | Cn1cc(C(=O)[C@@H]2CCc3nc[nH]c3C2)c2ccccc21 | inactive
58 | Cc1cccc(CN2CCN(C(c3ccccc3)c3ccc(Cl)cc3)CC2)c1 (stereo not given) | inactive
59 | CN(C)CCCOC1(Cc2ccccc2)CCCCCC1 | inactive
60 | Cc1c(C)c2c(c(C)c1OC(=O)CCC(=O)O)CC[C@@](C)(CCC[C@H](C)CCC[C@H](C)CCCC(C)C)O2 | inactive
